# The source made the active and inactive calls. How the source made its calls: active means hit-call score of the fitted dose curve at least 0.9, where 1 is the maximum; inactive means score below 0.9.
# Read-out: Forkhead box O1 (FOXO1), FOXO1 (gene 2308)
# Assay: LTEA_HepaRG_FOXO1: Life Technologies and Expression Analysis (LTEA) Assay for Forkhead box O1 (FOXO1) using HepaRG (AID 2283456)
# Settings: mRNA level, 48 h; actives raise or lower the signal
# Experimental: LTEA_HepaRG is a cell based, multiplexed-readout assay that uses HepaRG, a human liver cell line, with measurements taken at 48 hours after chemical dosing on a 96-well plate.LTEA_HepaRG_FOXO1 is one of 102 assay component(s) measured in the LTEA HepaRG cell culture assay. It is a marker of Cell proliferation, survival, death.Data from the assay component LTEA_HepaRG_FOXO1 was analyzed into 1 endpoint. This assay endpoint, LTEA_HepaRG_FOXO1, was analyzed with bidirectional fitting relative to DMSO as the negative control and baseline of activity. Using a type of inducible reporter, measures of mRNA induction for gain or loss-of-signal activity can be used to understand regulation of transcription factor activity. To generalize the intended target to other relatable targets, this assay endpoint is annotated to the dna binding intended target family, where the subfamily is forkhead box protein.
# A total of 1060 chemcials from the ToxCast library were tested in eight-point concentration-response experiments. Cell culture and cytotoxicity assays were conducted at Thermo Fisher Scientific's Custom Services facility (Madison, WI). A single lot of human HepaRG cells (Thermo Fisher Scientific, Frederick, MD) was used for the cell culture experiments. 96-well format collagen type I coated plates of human HepaRG cells were prepared using established methods. Briefly, cryopreserved HepaRG cells were thawed, plated at a density of approximately 100,000 cells/well in HepaRG Thaw, Plate, and General Purpose media (HPRG770, Thermo Fisher Scientific), and incubated for 48 hours. 0.5% DMSO was selected as vehicle control to balance the requisite need of DMSO in HepaRG cultures to maintain differentiation (for example, baseline metabolism, proportions of hepatocytes vs. cholangiocytes), while enabling further hepatic receptor pathway activation (for example, PXR and CAR) in response to chemical exposure. 48 hours after plating, the culture medium was replaced with HepaRG Serum-Free Incudtion Media. Cells were exposed to each test chemical in duplicate and maintained in CO2 incubators for another 48 hours. Chemical plates were thawed to room temperature and 200x concentrations of treatment groups were prepared. 8-point conentration-reponse curves were made with the highest exposure at 100 uM, followed by half-log dilutions, all in 0.5% DMSO. Each test plate contained variouse controls, induction positive controls (1mM phenobarbital), cytotoxicity positive controls ([…] aflatoxin B1), vehicle controls (0.5% DMSO), and total lysis controls (0.5% DMSO). Cell morphology images were taken using an Essen IncuCyte FLR automated microscope, with six 96-well plates imaged in about 24 minutes. Images were captured and exported and JPEG files. Spent culture media was transfered to black-well plates for the LDH assay, and remaining media was sorted at -80 C for later use. Cells were treated with RLT buffer and frozen until shipped for gene expression analysis. Total RNA was isolated from the cell suspension in 75 uL of Buffer RLT (Qiagen, Germantown, MD 20874) by Quintiles/Expression Analysis (Durham, NC) using a custom isolation procedure. Total RNA from each plate well was transferred to a preamplification plate. Fluidigm's 96.96 Dynamic ArrayTM (Fluidigm, Amsterdam, the Netherlands) technology was used for gene expression analyses by quantitative reverse transcription polymerase chain reaction (qRT-PCR, performed by Quintiles/Expression Analysis, Durham, NC)89. Standard TaqManTM Assays (Applied Biosystems/ThermoFisher Scientific, Foster City, CA) were used to assess the expression of 93 genes selected based on their selectivity and sensitivity to important hepatic receptors known to be modulated by environmental chemicals; importance in human hepatocyte functionality; and hepatotoxicity. […]
Compound,AC50,outcome
O=C(N[C@H](c1ccccc1)[C@@H]1CN2CCC1CC2)c1c(Cl)ccc(C(F)(F)F)c1Cl,74.5 µM (active),
O=[N+]([O-])C(Br)(CO)CO,,inactive
Cn1cc(-c2ccccc2)c(=O)c(-c2cccc(C(F)(F)F)c2)c1,,inactive
CN(C)c1ccccc1,,inactive
CCCCCCCCn1sccc1=O,,inactive
CCN(CC)N=O,,inactive
ClCCOCCCl,,inactive
Oc1ccccc1Cl,,inactive
Clc1ccc(C(c2ccc(Cl)cc2)C(Cl)(Cl)Cl)cc1,,inactive
ClC1=C(Cl)[C@]2(Cl)[C@H]3[C@H]([C@@H]4C=C[C@H]3C4)[C@@]1(Cl)C2(Cl)Cl,,inactive
OCCCBr,,inactive
CCC12COCN1COC2,,inactive
O=Cc1ccco1,,inactive
Clc1ccccc1Cl,,inactive
CC(C)(C)OOC(=O)c1ccccc1,,inactive
Cc1ccc(N)c(N)c1,,inactive
CC(C)COC(=O)c1ccccc1C(=O)OCC(C)C,,inactive
Cc1cc(N=Nc2ccccc2C)ccc1N,12.5 µM (active),
C=CCc1ccc2c(c1)OCO2,,inactive
CCN(CC)CCO,,inactive

Compound,AC50,outcome
CCCSC(=O)N(CCC)CCC,,inactive
Nc1ccc([N+](=O)[O-])cc1,,inactive
N#CC(Br)Br,,inactive
CC(C)(OOC(C)(C)c1ccccc1)c1ccccc1,,inactive
CCCCC(CC)COC(=O)c1ccc(C(=O)OCC(CC)CCCC)c(C(=O)OCC(CC)CCCC)c1 (stereo not given),,inactive
CO[C@@H]1[C@H](OC(=O)NC(=O)CCl)CC[C@]2(CO2)[C@H]1[C@@]1(C)O[C@@H]1CC=C(C)C,,inactive
COc1cc(C=O)cc2c1[C@H](COC(N)=O)[C@]1(OC(C)=O)ON2C[C@H]2[C@@H]1N2C(C)=O,3.75 µM (active),
COC(=O)c1ccccc1N,,inactive
CN(C)C(=O)Nc1ccc(Cl)cc1,,inactive
c1ccc(NNc2ccccc2)cc1,,inactive
CC(O)CCO (stereo not given),,inactive
COC(=O)Nc1nc2ccccc2[nH]1,,inactive
O=C(Oc1ccc(Br)cc1)N1CCN2CCC1CC2,,inactive
CN(C)[C@@H]1C(=O)C(C(N)=O)=C(O)[C@@]2(O)C(=O)C3=C(O)c4c(O)cccc4[C@@](C)(O)[C@H]3C[C@@H]12,,inactive
c1ccc(N=Nc2ccccc2)cc1,,inactive
Nc1cc(Cl)cc(C(=O)O)c1Cl,,inactive
CCOc1cccc(C2(N3CCN(c4ccccc4)CC3)CCC(C)CC2)c1 (stereo not given),,inactive
CS(=O)(=O)NC(=O)c1cc(Oc2ccc(C(F)(F)F)cc2Cl)ccc1[N+](=O)[O-],,inactive
C1=Cc2cccc3cccc1c23,,inactive
O=C(O)C1C2CCC(O2)C1C(=O)O (stereo not given),,inactive

# Source: PubChem BioAssay (EPA / NIEHS)
